Here are results for 65 molecules from PubChem BioAssay AID488841 (Sanford-Burnham Center for Chemical Genomics, 2010).

Screen size: about 1,400 compounds; about 380 (27%) were called active.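 The calls were made as follows: active = mean inhibition above 50% across duplicate retests at 10 µM; inactive = the rest.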 This is one part of the list.

A short description of this assay: inhibition of NALP1/ASC/caspase-1 reporter signal in yeast, confirmation, NALP1 inhibitor project, S. cerevisiae, luminescence, single concentration (AID 488841).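 Also: plate controls were DMSO in galactose medium for no effect and cells in plain SD medium for full effect.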 The following applies: S. cerevisiae NALP1/ASC/Caspase-1 reporter, beta-gal luminescence; at 10 µM; hits give high values.
On to `COc1ccc(CCNC(=O)C2CCN(S(=O)(=O)c3ccc(Cl)cc3)CC2)cc1OC`, for which the inhibition is 5.6% (inactive).

Regarding `CCCCC(C(=O)NC1CCCC1)N(Cc1ccco1)C(=O)Cn1nnc(-c2ccc(F)cc2)n1` (stereo not given), the inhibition was 27.3% (inactive).

For `Cc1c(NC(=O)c2cc3c(s2)-c2ccccc2OC3)cccc1[N+](=O)[O-]`, the inhibition was 34.7% (inactive).

Consider `CC1CCCN(CCOCCSc2ccccc2)C1` (stereo not given), for which the inhibition was 39.5% (inactive).

Turning to `Cc1c(Cl)c([N+](=O)[O-])nn1Cc1ccc(C(=O)N/N=C\c2ccccn2)o1`, the inhibition was 28.8% (inactive).

Regarding `Cc1[nH]n(-c2ccccc2)c(=O)c1C(C[N+](=O)[O-])c1ccc(Br)cc1` (stereo not given), the inhibition is 66.2% (active).

Take `O=c1c(O)c(-c2cccs2)oc2ccccc12`: the inhibition was 78% (active).

For `CC(C)c1ccc(N2C(=O)CC(Sc3ncn[nH]3)C2=O)cc1` (stereo not given), the inhibition is 48.5% (inactive).

With `Cc1cccc(/C=N/n2c(-c3cc(-c4ccccc4)n[nH]3)n[nH]c2=S)c1`, the inhibition is 27.3% (inactive).

As for `OC(CN1CCCCC1)Cn1c2ccc(Cl)cc2c2cc(Cl)ccc21` (stereo not given), the inhibition was 52.5% (active).

For `CCn1nccc1C(=O)Nc1ccc(Cl)cn1`, the inhibition was 35.4% (inactive).

Turning to `Cn1c2c(c(=O)n(C)c1=O)C(NC(=O)C(C)(C)C)(C(F)(F)F)C(=O)N2` (stereo not given), the inhibition was 24.3% (inactive).

With `CCCCCCOc1ccc(/C(C)=N/NC2=NCCN2)cc1`, the inhibition is 51.5% (active).

`O=C(NCCCc1ccccc1)c1ccccc1O`: the inhibition is 53% (active).

On to `C1=CC2CC1CC2CN1CCN(Cc2ccccc2)CC1` (stereo not given), for which the inhibition was 46.4% (inactive).

In the case of `CC(C)NC(=O)CSc1nc(-c2ccccc2)cs1`, the inhibition is 56.1% (active).

Turning to `CSCc1ccc(C(=O)Nc2cc(C)cc(C)c2)cc1`, the inhibition is 76% (active).

As to `CN(c1ccccc1)c1ccc(/C=C/[N+](=O)[O-])cc1`, the inhibition is 95% (active).

`Nc1nc(NCc2ccco2)nc(N2CCCCCC2)c1[N+](=O)[O-]`: the inhibition was 62.6% (active).

As for `CC(C)CC(=O)c1c[nH]c(C(=O)NCc2cccs2)c1`, the inhibition was 22.6% (inactive).

Consider `CCCCCCC(=O)N(O)C1CC(=O)N(Cc2ccccc2)C1=O` (stereo not given), for which the inhibition is 15.2% (inactive).

For `CC[n+]1c(/C=C/c2ccc(N(C)C)cc2)ccc2ccccc21`, the inhibition is 85.5% (active).

Regarding `COc1ccc(NC(=S)SC)cc1OC`, the inhibition is 52.4% (active).

`N/C(Cc1cccs1)=N\OC(=O)COc1ccccc1Cl`: the inhibition is 45.7% (inactive).

Take `COc1cc(C(=O)CCN2CCC(c3ccccc3)C2)cc(OC)c1OC` (stereo not given): the inhibition was 41% (inactive).

Take `Cc1ccc(Sc2nnc(Cc3ccccc3)c3ccccc23)cc1`: the inhibition is 38.2% (inactive).

On to `Cc1ccc(S(=O)(=O)N(C)C)cc1NC(=O)Nc1ccccc1F`, for which the inhibition was 21.1% (inactive).

Turning to `COc1cc(/C=C/C(=O)c2ccc(Cl)s2)cc(OC)c1O`, the inhibition was 50.9% (active).

Regarding `CCn1c(SCC(=O)Nc2oc(-c3ccccc3)c(-c3ccccc3)c2C#N)nnc1-c1cc(OC)cc(OC)c1`, the inhibition was 22.6% (inactive).

Consider `COc1ccc(C2NCCc3c2[nH]c2ccccc32)cc1CSc1nc2ccccc2s1` (stereo not given), for which the inhibition is 45.4% (inactive).

Consider `COc1cc(S(=O)(=O)NCc2cccnc2)ccc1F`, for which the inhibition was 27.6% (inactive).

For the molecule `O=C(O)c1ccc2c(c1)N(Cc1cccc(F)c1)C(=O)CS2`, the inhibition was 19% (inactive).

Take `CCCCCCCCCCOC(=O)Cn1c(COc2ccc(Cl)cc2)[n+](C)c2ccccc21`: the inhibition is 34% (inactive).

Take `Cc1cc(N2CCOCC2)n2ncc(-c3ccccc3)c2n1`: the inhibition is 46.7% (inactive).

On to `CC12CCC(C(=O)O)(C/C1=N\O)C2(C)C` (stereo not given), for which the inhibition was 15% (inactive).

As for `CN(C)Cc1ccccc1COc1ccccc1`, the inhibition is 23.2% (inactive).

`CCOc1ccc(NC(=O)c2cc3c(C)nc4ccccc4c3o2)cc1`: the inhibition was 17.3% (inactive).

For the molecule `CCc1cccc(CC)c1NC(=S)NCCc1c(C)[nH]c2ccccc12`, the inhibition is 37.9% (inactive).

With `O=C(Nc1ccc(Nc2ccccc2)cc1)C(Cl)Cl`, the inhibition is 78.8% (active).

In the case of `Cc1ccc(S(=O)(=O)NCC(=O)N(CC(=O)NC(C)(C)C)Cc2cccs2)cc1`, the inhibition is 31.3% (inactive).

In the case of `O=C(N/N=C/c1ccc2nccnc2c1)c1ccccc1O`, the inhibition is 25.7% (inactive).

With `O=C(COC(=O)c1ccc(-c2ccc([N+](=O)[O-])cc2)o1)NC(=O)NC1CCCCC1`, the inhibition was 37.8% (inactive).

With `COc1ccc(C(=O)/C=C/Nc2ccc([N+](=O)[O-])cc2C)c(OC)c1`, the inhibition was 4.95% (inactive).

Regarding `S=C1SCN(Cc2cccnc2)CN1Cc1cccnc1`, the inhibition is 76% (active).

Turning to `Cc1ccn2cc(-c3ccc(NC(=O)c4ccco4)cc3)nc2c1`, the inhibition was 82.7% (active).

On to `c1ccc(-c2ccc(-c3cn4c(n3)CCC4)cc2)cc1`, for which the inhibition was 85.2% (active).

As to `COCCCNCCOc1ccc(C(C)(C)c2ccccc2)cc1`, the inhibition is 57.4% (active).

On to `CCn1c2ccccc2c2cc(NC(=O)c3ccc(C)c([N+](=O)[O-])c3)ccc21`, for which the inhibition is 42.1% (inactive).

Consider `COc1ccc(/C=C(/C(=O)c2cccs2)N2C=CC=CC2=C(C#N)C#N)cc1`, for which the inhibition is 38.4% (inactive).

As to `Clc1cccc(OCCN2CCN(CCOc3cccc(Cl)c3)CC2)c1`, the inhibition is 60.4% (active).

Consider `O=C(CC1Sc2ncnn2C1=O)Nc1ccc(Br)cc1` (stereo not given), for which the inhibition is 41.1% (inactive).

Take `Cc1nc2cc(-c3ccc(Cl)cc3)nn2c(C)c1CCC(=O)NC(C)c1ccc2c(c1)OCCO2` (stereo not given): the inhibition is 21.6% (inactive).

With `Cc1ccccc1N(CC(=O)N/N=C/c1ccccc1Cl)C(=O)c1ccccc1`, the inhibition was 32% (inactive).

For `CCOc1ccccc1N/C=C(\C#N)c1nc2ccccc2n1C`, the inhibition is 12.5% (inactive).

With `CC(NCCC(c1ccccc1)c1ccccc1)c1ccccc1` (stereo not given), the inhibition was 50.5% (active).

`Cc1ccc(/C(COc2ccccc2O)=N\O)cc1`: the inhibition was 44% (inactive).

Turning to `CSc1sc(C(=O)N2CCc3ccccc32)cc1S(=O)(=O)C(C)C`, the inhibition is 20.9% (inactive).

For `CCc1ccc(C(=O)NCc2ccc(Cl)cc2Cl)cc1`, the inhibition is 57.4% (active).

Consider `O=C1N/C(=N\N=C\c2cccnc2)SC1Cc1ccc(SC(F)F)cc1` (stereo not given), for which the inhibition was 24.2% (inactive).

`Cn1cnc([N+](=O)[O-])c1S(=O)(=O)c1ccc(Cl)cc1`: the inhibition is 46.9% (inactive).

As for `CN(C)C(=N)c1n[nH]nc1SCc1ccccc1`, the inhibition was 19.9% (inactive).

For `Cc1cccc(N=C2NC(=O)/C(=C\c3cccs3)S2)c1`, the inhibition is 44% (inactive).

On to `CCn1ncc(C(=O)Nc2cccc(Cl)c2)c1C`, for which the inhibition is 53.8% (active).

In the case of `CC(OC(=O)Cc1c(F)cccc1Cl)C(=O)NCCC1=CCCCC1` (stereo not given), the inhibition is 46.2% (inactive).

Regarding `Fc1ccc(N2CCN(Cc3cnc(Oc4ccc(Br)cc4)s3)CC2)cc1`, the inhibition is 25.8% (inactive).

The term inhibition denotes the drop in the measured response relative to a control, in per cent.
